PubChem BioAssay
A number with no mark means an inactive call. The list shows a part of the results. The source made the active and inactive calls.

Tests used:
[1] = molecular target: Short transient receptor potential channel 4 (Mus musculus) (UniProt Q9QUQ5); test: DAMGO-gated TRPC4 membrane potential modulation – cell-based, second specificity screen, HEK293 TRPC4/mu-opioid, selectivity assay for TRPC6 inhibitor project, confirmation (AID 2776;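 active means compounds whose fluorescence signal differed from control wells by over 3 SD, either direction, in both duplicate plates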); conditions: HEK293 TRPC4/MOR, membrane potential dye fluorescence, at 10 µM, channel activated by saturating DAMGO dose; hits give high values
Chain of Short transient receptor potential channel 4 (Mus musculus) (Q9QUQ5 whole entry, looked up): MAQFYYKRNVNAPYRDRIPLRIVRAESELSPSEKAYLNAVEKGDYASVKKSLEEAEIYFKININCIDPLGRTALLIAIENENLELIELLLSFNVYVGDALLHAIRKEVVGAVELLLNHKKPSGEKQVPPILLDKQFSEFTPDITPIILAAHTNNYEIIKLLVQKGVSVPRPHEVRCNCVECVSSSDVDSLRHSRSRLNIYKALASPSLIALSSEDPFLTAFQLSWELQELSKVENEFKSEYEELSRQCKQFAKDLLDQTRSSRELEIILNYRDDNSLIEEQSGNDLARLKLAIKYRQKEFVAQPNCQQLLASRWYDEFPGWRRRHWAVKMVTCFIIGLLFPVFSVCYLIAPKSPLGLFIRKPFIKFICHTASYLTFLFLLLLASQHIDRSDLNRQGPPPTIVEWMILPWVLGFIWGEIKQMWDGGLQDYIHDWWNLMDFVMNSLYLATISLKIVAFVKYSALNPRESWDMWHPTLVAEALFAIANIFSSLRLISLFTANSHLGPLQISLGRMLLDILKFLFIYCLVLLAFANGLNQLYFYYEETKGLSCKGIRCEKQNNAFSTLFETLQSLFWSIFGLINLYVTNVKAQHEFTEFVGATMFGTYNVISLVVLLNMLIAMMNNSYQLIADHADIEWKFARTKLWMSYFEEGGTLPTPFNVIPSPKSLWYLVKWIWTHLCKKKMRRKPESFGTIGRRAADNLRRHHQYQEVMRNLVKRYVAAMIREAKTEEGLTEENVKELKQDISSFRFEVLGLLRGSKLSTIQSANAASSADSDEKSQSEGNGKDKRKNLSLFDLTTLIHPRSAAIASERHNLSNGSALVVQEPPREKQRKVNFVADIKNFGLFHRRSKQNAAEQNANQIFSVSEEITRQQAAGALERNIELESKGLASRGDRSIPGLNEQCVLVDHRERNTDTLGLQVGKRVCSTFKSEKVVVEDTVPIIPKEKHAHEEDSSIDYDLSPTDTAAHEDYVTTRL

[2] = system: transient receptor potential cation channel C4 (TRPC4), mouse; test: membrane potential change in TRPC4 cells – cell-based, HEK293 TRPC4/mu-opioid, membrane potential dye, selectivity assay for TRPC6 inhibitor project, confirmation (AID 2777;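 active means rise or fall in signal beyond 3 SD of buffer-only wells in both replicate plates, either sign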;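 further: integrated kinetic ratio of fluorescence range over baseline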); conditions: membrane potential fluorescence, at 10 µM
[3] = parental HEK293 depolarization signal interference – cell-based, second counter screen, counter-screen for TRPC6 inhibitor project, confirmation (AID 2779;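 active means membrane potential signal moving either way by over 3 SD of the maximum-effect control, in both duplicate plates, meaning non-specific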); conditions: parental HEK293 membrane potential dye fluorescence; at 10 µM; maximal acetylcholine challenge after compound addition
[4] = nonspecific voltage dye signal in HEK293 – cell-based, parental HEK293, counter-screen for TRPC6 inhibitor project, confirmation (AID 2780;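 active means membrane potential signal shifting up or down by more than 3 SD of buffer-only wells, on both duplicate plates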;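 on membrane potential signal change: plate controls were buffer EC0 wells for no effect and acetylcholine ECmax wells for full effect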); conditions: parental HEK293 membrane potential dye fluorescence; at 10 µM
[5] = molecular target: Short transient receptor potential channel 6 (Mus musculus) (UniProt Q61143); test: blockers of TRPC6 cation channel activity – HEK293 cells, membrane potential dye, duplicate, confirmation (AID 488960;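 active means fluorescence ratio falls more than 5 SD below the full-stimulation control mean, in both duplicate runs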;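 on inhibition: integrated fluorescence ratio of peak minus minimum over baseline after agonist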); conditions: ACh-evoked depolarization, at 10 µM; hits give high values
Chain of Short transient receptor potential channel 6 (Mus musculus) (Q61143 whole entry, looked up): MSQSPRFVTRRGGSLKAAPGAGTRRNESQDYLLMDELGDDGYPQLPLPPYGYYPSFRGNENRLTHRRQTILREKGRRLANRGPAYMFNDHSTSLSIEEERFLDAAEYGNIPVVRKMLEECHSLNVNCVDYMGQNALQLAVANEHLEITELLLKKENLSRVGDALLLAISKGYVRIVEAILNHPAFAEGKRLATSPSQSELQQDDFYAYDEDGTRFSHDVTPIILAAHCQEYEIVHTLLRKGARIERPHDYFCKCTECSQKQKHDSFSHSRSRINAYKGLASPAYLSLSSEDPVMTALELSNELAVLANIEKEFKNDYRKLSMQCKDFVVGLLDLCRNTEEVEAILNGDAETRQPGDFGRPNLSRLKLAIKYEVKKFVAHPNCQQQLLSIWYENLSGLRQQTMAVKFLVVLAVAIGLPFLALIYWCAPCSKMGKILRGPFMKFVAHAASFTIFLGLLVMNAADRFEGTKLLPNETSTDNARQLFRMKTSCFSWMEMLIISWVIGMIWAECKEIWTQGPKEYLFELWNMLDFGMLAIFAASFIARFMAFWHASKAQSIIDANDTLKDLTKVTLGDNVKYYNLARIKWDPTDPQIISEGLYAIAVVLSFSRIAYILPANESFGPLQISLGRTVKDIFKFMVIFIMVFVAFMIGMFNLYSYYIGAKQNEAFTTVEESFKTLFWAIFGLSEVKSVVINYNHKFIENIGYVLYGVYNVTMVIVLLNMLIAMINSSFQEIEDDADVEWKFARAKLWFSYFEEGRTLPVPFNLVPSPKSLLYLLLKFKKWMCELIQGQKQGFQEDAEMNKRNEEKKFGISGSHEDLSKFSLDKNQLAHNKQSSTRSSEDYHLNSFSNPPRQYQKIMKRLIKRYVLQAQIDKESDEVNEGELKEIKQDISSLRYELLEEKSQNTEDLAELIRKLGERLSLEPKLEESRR

[6] = molecular target: Short transient receptor potential channel 6 (Mus musculus) (UniProt Q61143); test: mouse TRPC6 channel activators, confirmation, HEK293 cells, membrane potential dye, duplicate (AID 488961;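 active means ratio signal rise beyond 5 SD above unstimulated control wells' mean, seen in both duplicate runs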); conditions: HEK293-TRPC6 membrane potential dye fluorescence, FDSS, at 10 µM; hits give high values
[7] = molecular target: Inward rectifier potassium channel 2 (Mus musculus) (UniProt P35561); test: PubChem AID 2345; conditions: HEK293 Kir2.1, FluxOR thallium flux fluorescence; at 10 µM; hits give high values;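 further: 0% = vehicle mean plus 3 SD and 100% = vehicle minus no-stimulus blank window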
Chain of Inward rectifier potassium channel 2 (Mus musculus) (P35561 whole entry, looked up): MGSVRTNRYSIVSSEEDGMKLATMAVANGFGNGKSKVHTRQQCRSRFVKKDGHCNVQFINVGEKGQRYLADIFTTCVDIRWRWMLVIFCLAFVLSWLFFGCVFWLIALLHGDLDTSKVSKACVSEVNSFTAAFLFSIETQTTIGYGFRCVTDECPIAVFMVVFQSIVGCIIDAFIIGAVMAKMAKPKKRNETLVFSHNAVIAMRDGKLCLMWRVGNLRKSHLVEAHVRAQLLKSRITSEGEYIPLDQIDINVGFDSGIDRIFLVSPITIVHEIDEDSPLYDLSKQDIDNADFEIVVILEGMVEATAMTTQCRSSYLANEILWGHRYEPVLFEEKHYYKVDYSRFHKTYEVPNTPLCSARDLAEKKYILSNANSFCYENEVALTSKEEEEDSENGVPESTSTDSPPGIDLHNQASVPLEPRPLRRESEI

[8] = molecular target: Potassium voltage-gated channel subfamily KQT member 2 (Rattus norvegicus) (UniProt O88943); test: W236L mutant KCNQ2 current enhancers – cell-based, rat KCNQ2 W236L, CHO, automated patch clamp, mechanism study for KCNQ2 potentiator project (AID 2558); conditions: at 25 µM
[9] = nonspecific flux increase, KCNQ1-free cells – parental CHO cells, counter-screen for KCNQ1 potentiator project (AID 493006;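 active means duplicate-averaged activation above buffer control mean plus 5 SD of those controls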;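 further: fluorescence ratio of max minus min over baseline after K+ and Tl+ depolarization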); conditions: parental CHO-K1 cells, FluxOR thallium flux, at 10 µM; hits give high values
[10] = molecular target: Potassium voltage-gated channel subfamily KQT member 1 (Homo sapiens) (UniProt P51787); test: enhancement of KCNQ1 channel thallium flux – FluxOR thallium flux, CHO cells, duplicates, confirmation (AID 493007;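 active means potentiation averaged over duplicate wells exceeding buffer-only control mean by more than 3 SD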;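 further: 0% = buffer-only wells and 100% = R-L3 activator control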); conditions: KCNQ1 cell line, FluxOR thallium flux fluorescence, at 10 µM; hits give high values, % of reference activator effect, buffer zero
Chain of Potassium voltage-gated channel subfamily KQT member 1 (Homo sapiens) (P51787 whole entry, looked up): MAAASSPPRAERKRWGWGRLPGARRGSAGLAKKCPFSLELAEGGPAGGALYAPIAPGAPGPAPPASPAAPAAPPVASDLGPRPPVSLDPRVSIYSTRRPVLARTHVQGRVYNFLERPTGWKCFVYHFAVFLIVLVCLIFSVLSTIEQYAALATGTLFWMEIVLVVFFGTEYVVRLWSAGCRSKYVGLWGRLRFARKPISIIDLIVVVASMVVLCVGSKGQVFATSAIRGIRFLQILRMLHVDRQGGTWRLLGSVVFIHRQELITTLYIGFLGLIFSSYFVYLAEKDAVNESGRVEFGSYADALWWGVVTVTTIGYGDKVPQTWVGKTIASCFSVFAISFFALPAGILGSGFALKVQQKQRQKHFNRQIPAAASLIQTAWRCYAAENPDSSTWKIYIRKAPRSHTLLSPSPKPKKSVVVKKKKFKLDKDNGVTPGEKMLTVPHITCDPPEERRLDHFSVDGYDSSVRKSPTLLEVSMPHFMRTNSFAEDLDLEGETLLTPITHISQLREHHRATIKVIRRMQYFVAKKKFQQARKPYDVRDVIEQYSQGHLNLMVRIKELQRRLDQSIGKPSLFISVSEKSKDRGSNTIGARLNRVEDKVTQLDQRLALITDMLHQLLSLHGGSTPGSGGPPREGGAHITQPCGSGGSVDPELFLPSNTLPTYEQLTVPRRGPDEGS

[11] = molecular target: Potassium voltage-gated channel subfamily KQT member 2 (Rattus norvegicus) (UniProt O88943); test: KCNQ2 thallium flux enhancement – KCNQ2-CHO-K1 cells, selectivity assay for KCNQ1 potentiator project (AID 493009;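 active means mean duplicate potentiation above the buffer control mean plus 5 SD of buffer wells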;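 further: assay conditions were tuned for KCNQ1 rather than KCNQ2 modulators; signal is max minus min fluorescence divided by baseline after thallium stimulus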); conditions: FluxOR thallium flux fluorescence, at 10 µM; hits give high values, scaled: buffer 0, activator control 100
[12] = molecular target: Potassium voltage-gated channel subfamily KQT member 1 (Homo sapiens) (UniProt P51787); test: KCNQ1 activators by electrophysiology – IonWorks patch clamp, KCNQ1-CHO cells, orthogonal assay for KCNQ1 potentiator project, confirmation (AID 493184;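 active means current rise at least 3 SD above the untreated control mean in each of two repeat wells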); conditions: automated patch clamp current, at 10 µM; hits give high values

In the case of `CCCCOc1ccc(CSC(=N)N)cc1[N+](=O)[O-]`, the inhibition [1] is reported as 77.5% (active), the outcome [2] is reported as “inactive” and the outcome [3] is reported as “inactive”. The membrane potential signal change [4] was -186% (active), the outcome [5] was “inactive” and the outcome [6] was “inactive”.

With `CC(Nc1nc(N2CCCC2)nc2ccccc12)c1ccccc1` (centres undefined) the outcome [1] was “inactive”, the outcome [2] was “inactive” and the outcome [3] was “inactive”. For the same molecule, the outcome [4] was “inactive”, the outcome [5] was “inactive” and the outcome [6] was “inactive”.

For `Cc1ccc(CS(=O)(=O)c2ncc(Cl)c(C(=O)Nc3nnc(C)s3)n2)cc1`, the activity over 3SD threshold [7] was -51.4% and the current increase over 3SD of negative controls (%), hits give high values [8] was 48.4% (active).

With `O=c1c2cc(Br)ccc2nc(-c2cccc(Cl)c2)n1O` the outcome [8] was “inactive”, the activation [9] was 803% (active) and the potentiation [10] was 257% (active). For the same molecule, the potentiation [11] was 703% (active) and the outcome [12] was “inactive”.

With `Fc1cc(F)c2nc(Nc3nc4c(F)cccc4s3)sc2c1` the outcome [8] was “inactive”, the activation [9] was 330% (active) and the potentiation [10] was 196% (active). For the same molecule, the potentiation [11] was 422% (active) and the outcome [12] was “inactive”.

For `Cc1cc(C(=O)OCC(=O)Nc2ccc(F)c(F)c2)c(C)o1`, the outcome [8] was “inactive”.

With `Oc1c(Cl)cc(Cl)c(Cl)c1Cc1c(O)c(Cl)cc(Cl)c1Cl` the activity over 3SD threshold [7] was -73.8%, the outcome [8] was “inactive” and the inhibition [1] was 29.5% (active). For the same molecule, the activity change, negative = inhibition [2] was 4.36% (active), the signal change vs control [3] was -19% (active) and the membrane potential signal change [4] was 2.04% (active). For the same molecule, the inhibition [5] was 96.7% (active), the outcome [6] was “inactive” and the activation [9] was 414% (active). For the same molecule, the potentiation [10] was 81.5% (active), the potentiation [11] was 480% (active) and the outcome [12] was “inactive”.

With `CC(=O)NNC(=O)c1csc(Cc2c(Cl)sc3ccc(Cl)cc23)n1` the activity over 3SD threshold [7] was -69.1% and the current increase over 3SD of negative controls (%), hits give high values [8] was 1.62% (active).
